From PubChem BioAssay (NCATS)
Results filed as inconclusive are left out. A number with no mark means an inactive call. Calls of active or inactive are those of the source. The call rests on the fitted dose curve; in most records, active means well fitted cell-killing curve with a large enough effect; inconclusive means small, poorly fitted or top-dose-only effect, or effect the other way; inactive means no such curve, though single readings can be large or run the other way.
Potency means the concentration at half of the fitted maximal effect.

Experiment: Quantitative High-Throughput drug screen in 47 multiple myeloma cell lines against the NCATS MIPE library collection: KMS12PE_JCRB cell viability assay (AID 1918972); further: nearly all actives have a fitted effect of over 30% in size
Details: KMS12PE myeloma viability, CellTiter-Glo ATP, 48 h; series mostly up to 45.8 µM; viability: at the top concentration
Excerpt: PI: Beverly A. Mock Ph.D.
Laboratory of Cancer Biology and Genetics,
Center for Cancer Research, National Cancer Institute,
National Institute of Health, Bethesda, Maryland
Drug resistance and disease progression are common in multiple myeloma (MM) patients, underscoring the need for new therapeutic combinations. […] We hypothesized that effective combinations would reduce MYC expression and enhance p16 activity. […] These preclinical data identify potentially useful drug combinations for evaluation in drug-resistant MM and reveal potential mechanisms of combined drug sensitivity.
Described herein is the primary MIPE qHTS used to cherrypick compounds. Validated compounds were then further tested for potential synergistic activiy.
[1] Peat TJ, Gaikwad SM, Dubois W, Gyabaah-Kessie N, Zhang S, Gorjifard S, Phyo Z, Andres M, Hughitt VK, Simpson RM, Miller MA, Girvin AT, Taylor A, Williams D, D'Antonio N, Zhang Y, Rajagopalan A, Flietner E, Wilson K, Zhang X, Shinn P, Klumpp-Thomas C, McKnight C, Itkin Z, Chen L, Kazandijian D, Zhang J, Michalowski AM, Simmons JK, Keats J, Thomas CJ, Mock BA. Drug combinations identified by high-throughput screening promote cell cycle transition and upregulate Smad pathways in myeloma. Cancer Lett. 2023 Aug 1;568:216284. doi: 10.1016/j.canlet.2023.216284. Epub 2023 Jun 24. PMID: 37356470; PMCID: PMC10408729.
SEQUENCE No. (e.g., 1, 2, 3, etc.); […] (e.g., Cells, Incubation, Reagent, etc.); VALUE and DESCRIPTION.
1; Cells; 5 uL; white, solid bottom 1536-well Greiner assay plate.
2; Compounds; 23 nL; Kalypsis pin tool (Wako USA) equipped with a 1536-well pin head to transfer to the assay plates.
3; Incubation; 48 hours; 37C incubation.
4; Reagent;5uL; CellTiter Glo (Promega).
5; Detector; 425V; Luminescence; Viewlux PerkinElmer.
NOTES (numbers refer to Sequence numbers above)
1. The cell-based screening methods employed in this study were like those previously published. Briefly, the corresponding myeloma cell lines were screened in 1,536-well plates with 500 cells, 5-uL per well for inhibition of cell viability (assessed by measuring ATP levels with CellTiterGlo).
2. NCATS MIPE 4.0 library of approved and investigational drugs were added using the Kalypsis pin tool. Wells treated with DMSO only for 100% viability and media only wells for 0% viability were used as controls.
3. The assay plates were covered and incubated for 48 hours in a 37C, 5% CO2 incubator with controlled humidity.
4. After 48 hours, CellTilter-GloTM luminescent substrate mix (Promega) reagent was added to the assay plate and plates we incubated for 5 min at room temperature.
5. Signal was measured as median relative luminescence units on a ViewLux (PerkinElmer) multiplate reader.
[1] Heske CM, Davis MI, Baumgart JT, Wilson K, Gormally MV, Chen L, Zhang X, Ceribelli M, Duveau DY, Guha R, Ferrer M, Arnaldez FI, Ji J, Tran HL, Zhang Y, Mendoza A, Helman LJ, Thomas CJ. Matrix Screen Identifies Synergistic Combination of PARP Inhibitors and Nicotinamide Phosphoribosyltransferase (NAMPT) Inhibitors in Ewing Sarcoma. Clin Cancer Res. 2017 Dec 1;23(23):7301-7311. doi: 10.1158/1078-0432.CCR-17-1121. Epub 2017 Sep 12. PMID: 28899971; PMCID: PMC6636827.
For `N[C@@H](Cc1ccc(N(CCCl)CCCl)cc1)C(=O)O`, the Potency was 16600 nM (active).
For `Cn1c(CCCC(=O)O)nc2cc(N(CCCl)CCCl)ccc21`, the “viability” value was 148%.
With `CCCC(C)(COC(N)=O)COC(=O)NC(C)C` (stereo not given) the “viability” value was 98%.
With `COC[C@H]1OC(=O)c2coc3c2[C@@]1(C)C1=C(C3=O)C2CCC(=O)[C@@]2(C)C[C@H]1OC(C)=O` (stereo not given in full) the Potency was 16600 nM (active).
In the case of `CN1CCN(C(=O)O[C@H]2c3nccnc3C(=O)N2c2ccc(Cl)cn2)CC1`, the “viability” value is reported as 117%.
In the case of `Cn1cc(C2=C(c3cn(C4CCN(Cc5ccccn5)CC4)c4ccccc34)C(=O)NC2=O)c2ccccc21`, the Potency is reported as 2350 nM (active).
For `NCC1(CC(=O)O)CCCCC1`, the “viability” value was 99.1%.
For `C#CCN(C)[C@H](C)Cc1ccccc1`, the “viability” value was 102%.
With `O=C1CC[C@@]2(O)[C@H]3Cc4ccc(O)c5c4[C@@]2(CCN3CC2CC2)[C@H]1O5` the “viability” value was 132%.
With `O=c1[nH]c2ccccc2n1CCCN1CCC(n2c(=O)[nH]c3cc(Cl)ccc32)CC1` the Potency was 18700 nM (active).
For `Cc1cc(SCc2sc(-c3ccc(C(F)(F)F)c(F)c3)nc2C)ccc1OCC(=O)O`, the Potency was 18700 nM (active).
For `CN(C)CCc1ccc(O)cc1`, the “viability” value was 97.6%.
With `CC(C)CC(N(C)C)C1(c2ccc(Cl)cc2)CCC1` (stereo not given) the “viability” value was 105%.
In the case of `C[C@@H]1[C@@H](CC(C[C@H]2O[C@@H]3O[C@]4(C)CC[C@@H]5[C@H](C)CC[C@@H]([C@H]2C)[C@@]35OO4)C[S+](=O)([O-])c2ccc(COC(=O)N(C)C)cc2)O[C@@H]2O[C@]3(C)CC[C@H]4[C@H](C)CC[C@@H]1[C@@]24OO3` (stereo not given in full), the Potency is reported as 83.3 nM (active).
In the case of `Cc1cccc(C)c1NC(=O)CN1CCCC1=O`, the “viability” value is reported as 109%.
In the case of `CC1=C2C[C@@H]3[C@@H](CC=C4C[C@@H](O)CC[C@@]43C)[C@@H]2CC[C@]12O[C@H]1C[C@H](C)CN[C@H]1[C@H]2C`, the “viability” value is reported as 131%.
In the case of `C[C@@H]1[C@@H](C(=O)C[C@H]2O[C@@H]3O[C@]4(C)CC[C@@H]5[C@H](C)CC[C@@H]([C@H]2C)[C@@]35OO4)O[C@@H]2O[C@]3(C)CC[C@H]4[C@H](C)CC[C@@H]1[C@@]24OO3`, the Potency is reported as 83.3 nM (active).
With `CNCC(O)c1ccc(O)cc1` (stereo not given) the “viability” value was 91%.
With `CN(C)CCN(C)CCc1ccc(Cl)c(Cl)c1` the Potency was 23500 nM (active).
With `CC(O)(CS(=O)(=O)c1ccc(F)cc1)C(=O)Nc1ccc(C#N)c(C(F)(F)F)c1` (stereo not given) the Potency was 1660 nM (active).
With `CN(C)[C@@H]1C(=O)C(C(N)=O)=C(O)[C@@]2(O)C(=O)C3=C(O)c4c(O)cccc4[C@@](C)(O)[C@H]3C[C@@H]12` the “viability” value was 107%.
For `Cc1sc2c(c1C)C(c1ccc(Cl)cc1)=N[C@@H](CC(=O)OC(C)(C)C)c1nnc(C)n1-2`, the Potency was 29.6 nM (active).
In the case of `O=C(O)C(=O)c1cn(Cc2ccccc2)c2ccc(-c3ccc(OC(F)(F)F)cc3)cc12`, the Potency is reported as 7430 nM (active).
For `CNC(=O)N1N=C(c2ccc(N)cc2)c2cc3c(cc2CC1C)OCO3` (stereo not given), the Potency was 2350 nM (active).
In the case of `C[C@@H]1O[C@@H](O[C@H]2C[C@@H](O)[C@]3(CO)[C@H]4[C@H](O)C[C@]5(C)[C@@H](C6=CC(=O)OC6)CC[C@]5(O)[C@@H]4CC[C@]3(O)C2)[C@H](O)[C@H](O)[C@H]1O`, the Potency is reported as 10.5 nM (active).
